Source: PubChem BioAssay AID1376 (SRMLSC, 2008)
In all, about 220,000 compounds went through this assay and about 530 (0.24%) were called active. The full list was thinned out, with actives kept by preference. Potency and affinity values are given separately. Values without a mark were called inactive. Rule as the data show it: active = inhibition above about 13%; inconclusive = no clear call, values can overlap the other calls; inactive = below that.

The compounds below were run against Bifunctional protein GlmU (Mycobacterium tuberculosis (strain ATCC 25618 / H37Rv)) (UniProt P9WMN3) (assay: inhibition of mycobacterial GlmU enzyme – biochemical, glucosamine-1-phosphate acetyltransferase (AID 1376;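 also: 0% = complete reaction with vehicle and 100% = reaction without substrate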)). Conditions: M. tuberculosis GlmU acetyltransferase enzyme assay; hits give high values;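 tested at 30 µM in the primary screen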.
Bifunctional protein GlmU (Mycobacterium tuberculosis (strain ATCC 25618 / H37Rv)), sequence (P9WMN3 whole entry, looked up): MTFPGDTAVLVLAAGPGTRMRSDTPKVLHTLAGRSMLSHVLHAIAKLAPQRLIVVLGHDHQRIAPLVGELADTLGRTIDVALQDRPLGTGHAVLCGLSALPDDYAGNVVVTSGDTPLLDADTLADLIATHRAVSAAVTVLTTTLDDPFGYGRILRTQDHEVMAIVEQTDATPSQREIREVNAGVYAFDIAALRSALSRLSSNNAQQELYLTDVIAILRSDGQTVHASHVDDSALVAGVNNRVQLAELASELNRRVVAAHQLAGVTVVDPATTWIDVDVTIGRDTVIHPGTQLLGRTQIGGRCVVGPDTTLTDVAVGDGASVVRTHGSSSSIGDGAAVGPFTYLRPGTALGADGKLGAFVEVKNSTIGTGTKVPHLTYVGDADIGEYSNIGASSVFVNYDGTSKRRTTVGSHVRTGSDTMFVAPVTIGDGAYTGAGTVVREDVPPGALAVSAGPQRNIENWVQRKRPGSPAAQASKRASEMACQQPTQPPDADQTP
In the case of `Oc1ccc(NCc2ccccc2OCc2ccccc2F)cc1`, the inhibition is reported as 1.2%. For `COc1ccc2c(c1)CCc1c(C(=O)N3CCOCC3)noc1-2`, the inhibition was 13.8% (active). With `CC(=O)CSc1ccc(-c2nc3cc(C)c(C)cc3[nH]2)cn1` the inhibition was 8.32%. `COc1ccc(/C=N\NC(=O)c2cccc([N+](=O)[O-])c2)cc1Cn1cc([N+](=O)[O-])cn1` was tested, and the inhibition was -3.48%. With `COc1ccc(CN2CCn3ncc(C(=O)Nc4cc(C)cc(C)c4)c3C2=O)cc1` the inhibition was -5.28%. With `CCOC(=O)C1=C(c2ccccc2)NC(SCC(=O)NC2CCCCC2)=C(C#N)C1c1ccco1` (centres undefined) the inhibition was 2.37%. In the case of `Oc1c(Cl)cc(Cl)cc1Sc1cc(Cl)cc(Cl)c1O`, the inhibition is reported as 13.1% (active). In the case of `Cc1noc(C)c1C(=O)N1CCc2ccccc21`, the inhibition is reported as 12.9% (active). In the case of `COc1ccc(Cc2c(O)nc[nH]c2=O)cc1`, the inhibition is reported as 22.8% (active). Compound `Cc1c(NC(=O)c2ccc(S(=O)(=O)N(C)c3ccccc3)cc2)c(=O)n(-c2ccccc2)n1C` has an inhibition of -6.06%. In the case of `O=C(/C(=N/N=C/c1ccc(O)c(O)c1O)c1ccccc1)c1ccccc1`, the inhibition is reported as 7.49%. In the case of `CC1CCN(C(c2nnnn2CCc2ccccc2)C(C)C)CC1` (centres undefined), the inhibition is reported as 2.28%. In the case of `COC1=CC(=O)C(O)=C(CCCCCCC/C=C/CCCCCCCC2=C(O)C(=O)C=C(OC)C2=O)C1=O`, the inhibition is reported as 14.3% (active). For `NS(=O)(=O)c1cc(C(=O)OCC(=O)NC2CC2)ccc1Cl`, the inhibition was 0.47%. `O=C(CC1C(=O)N(c2ccccc2)C(=O)N1Cc1ccco1)Nc1ccccc1` (centres undefined) showed an inhibition of 0.18%. `O=C1N=c2ccccc2=C1c1sc(NS(=O)(=O)Cc2ccccc2)nc1O` showed an inhibition of 5.63%. For `CCOC(=O)C1=C(N)N(c2ccccc2)C(=O)C1`, the inhibition was 1.91%. Compound `CN1C(=O)S/C(=C/c2cccn2-c2cccc(C(=O)O)c2)C1=O` has an inhibition of -3.46%. For `O=C1NC(=Nc2ccccc2)S/C1=C\C=C\c1ccco1`, the inhibition was 14.8% (active). Compound `CC(=O)n1cc(/C=N/NC(N)=S)c2ccccc21` has an inhibition of -6.26%. Work on `Cc1ccc(NC(=O)c2cccc(C(=O)OC(C)C)n2)c(Br)c1` yielded an inhibition of -4.22%. `Cn1cc(/C=N/NC(=O)c2cc3cc(Br)ccc3o2)c2ccccc21` showed an inhibition of -2.19%. `COc1cccc(C(=O)O/N=C(\N)c2ccc([N+](=O)[O-])cc2)c1` gave an inhibition of -5.75%. Work on `O=S1(=O)c2ccccc2N=NN1Cc1cc(Cl)cc(Cl)c1` yielded an inhibition of 3.2%. With `O=C(c1cccc(F)c1)N1CCN(Cc2c[nH]c3ccccc23)CC1` the inhibition was 15% (active). `Cc1nc(NC(=O)C2CC2)sc1C` was tested, and the inhibition was -0.38%. `Cc1cccc(Sc2c([N+](=O)[O-])ncn2C)c1` gave an inhibition of 4.72%. Work on `Cn1c(COc2ccccc2)nnc1SCC(=O)Nc1ccc(S(N)(=O)=O)cc1` yielded an inhibition of 1.92%. `Cc1ccc(C(C)C)cc1NC(=O)Nc1ccc([N+](=O)[O-])cc1` gave an inhibition of -2.4%. For `O=C(Nc1ccccc1)c1nnsc1S(=O)(=O)c1ccc(Cl)cc1`, the inhibition was 6.59%. `Cc1cc(C(=O)O)c(CSCc2cc(C(=O)O)oc2C)o1` gave an inhibition of 2.24%. With `Cc1ccc(NC(=O)CC2=NC(=O)C(CC(=O)Nc3ccccc3C)S2)cc1` (centres undefined) the inhibition was 0.67%. In the case of `O=C(O)c1ccccc1C(=O)Nc1ccc(Oc2ccccc2)cc1`, the inhibition is reported as 0.7%. Work on `CSc1ccc(CNc2nnnn2C)cc1` yielded an inhibition of -1.37%. In the case of `CCCS(=O)(=O)N1CCC(C(=O)N2CCN(Cc3ccccc3)CC2)CC1`, the inhibition is reported as 30.1% (active). Compound `N#C/C(=C\c1ccc([N+](=O)[O-])o1)c1nc2ccccc2[nH]1` has an inhibition of -6.95%. Work on `C=CCn1c(C(CC(C)C)CC(C)O)n[nH]c1=S` (centres undefined) yielded an inhibition of -0.56%. With `COc1ccc(-c2ccc(OC)c([C@H]3[C@H]4C=CC[C@@H](C)[C@@H]4C(=O)N3Cc3ccccc3)c2)cc1C` the inhibition was 1.44%. `CC(C)(C)N1CC(C(=O)O)CC1=O` (centres undefined) gave an inhibition of 6.47%. With `CN(NC(=O)Nc1ccccc1)c1cnn(C)c(=O)c1Cl` the inhibition was 4.46%. `O=C(CN1CCN(Cc2ccccc2Cl)CC1)N/N=C/c1ccco1` was tested, and the inhibition was 2.34%. Compound `S=c1[nH]nc(COc2cccc(Cl)c2)n1Cc1ccccc1` has an inhibition of 2.34%. For `CCCCn1c(SCC(=O)NCc2ccco2)nc2ccc(N3CCOCC3)cc2c1=O`, the inhibition was 5.76%. `O=C(O)C(Cc1ccccc1)N1C(=O)/C(=C/c2cccc3ccccc23)SC1=S` (centres undefined) was tested, and the inhibition was 3.53%. `O=C1CN=C(c2ccc(Cl)cc2)c2oc3ccccc3c2N1` was tested, and the inhibition was 2.87%. With `CCCCNC(=O)CSc1nc2ccc(N3CCOCC3)cc2c(=O)n1CCc1ccccc1` the inhibition was -5.21%. For `CC(=O)c1ccc(N2CCN(C(=S)Nc3ccccc3F)CC2)cc1`, the inhibition was -4.01%. `CCOC(=O)C1Nc2c(F)cc(C)cc2C2C=CCC12` (centres undefined) gave an inhibition of 3.49%. For `CCn1c(CSc2nc3ccccc3s2)nnc1SCC(=O)c1ccc(O)cc1O`, the inhibition was 13% (active). `O=C(/C=C/c1ccco1)NC(=S)Nc1cccc(-c2nc3ccccc3s2)c1` was tested, and the inhibition was -0.02%. `COC(=O)Cc1ccc(NC(=S)NCCSc2ccc(Cl)cc2)cc1` gave an inhibition of 3.25%. Compound `O=C(CN(C(=O)c1cc2c(s1)CCC2)C1CCCC1)NCc1cccs1` has an inhibition of 5.33%. Compound `CCNC(=O)Oc1ccc[nH]c1=O` has an inhibition of 6.02%. `CN1CCc2nc(SCc3cccc(Br)c3)c(C#N)cc2C1` was tested, and the inhibition was 13% (active). `Cc1ccc2c(c1)C1C=CCC1C(C(=O)NCCCN1CCOCC1)N2` (centres undefined) was tested, and the inhibition was 3.8%. Compound `CC(=O)c1ccc(N2CCN(C(=O)/C=C/c3ccc4ccccc4n3)CC2)cc1` has an inhibition of 0.1%. For `Cc1ccc(NC(=O)CN2C(=O)S/C(=C/c3ccc(O)c([N+](=O)[O-])c3)C2=O)cc1C`, the inhibition was 14.8% (active). In the case of `COc1cc(NS(=O)(=O)c2ccc(Nc3nc(-c4ccccn4)cs3)cc2)nc(OC)n1`, the inhibition is reported as -0.88%. `CCN(CC)c1ccc(/C=N/N=C(c2ccccc2)c2ccccc2)c(O)c1` gave an inhibition of 6.73%.
